Measurements reported in PubChem BioAssay AID1159580 (chemical genetic matrix, 2015).
Several values for one entry are separate records, joined by “and”; a condition that tells them apart may be missing. Equal entries are not always repeated. Out of some 5,500 compounds screened, about 2,000 (36%) were called active. Roughly 18% stayed inconclusive and do not appear here. Cut-off read from the data, not from the text of the source: active = normalized growth mostly below about 0.91 (no sharp cut-off); inconclusive = no clear call, values can overlap the other calls; inactive = mostly above about 0.92. Some of the results follow.

Experiment: chemical genetic growth profiling, strain panel (AID 1159580);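 note: tested at 20 µM; growth read once vehicle control cultures reached saturation at 30 °C; 1 = growth at the plate median or of vehicle wells; lower values mean less growth of the strain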
Details: growth OD

Measured: normalized growth

NCCCS(=O)(=O)O
inactive: S. cerevisiae deletion strains, locus YKL068W, stronger effect = lower value 0.995 | S. cerevisiae deletion strains, locus YKL085W, strain MDH1 (second series), stronger effect = lower value 0.986 | S. cerevisiae deletion strains, locus YKL085W, strain MDH1, stronger effect = lower value 0.986 | S. cerevisiae deletion strains, locus YKL160W, strain elf1, stronger effect = lower value 1 | S. cerevisiae deletion strains, locus YKL190W, strain CNB1, stronger effect = lower value 0.993 | S. cerevisiae deletion strains, locus YKR001C, strain vps1, stronger effect = lower value 0.994 | S. cerevisiae deletion strains, locus YKR026C, strain gcn3, stronger effect = lower value 1 | S. cerevisiae deletion strains, locus YKR091W, strain srl3, stronger effect = lower value 1.01 | S. cerevisiae deletion strains, locus YLL001W, strain dnm1, stronger effect = lower value 1.03 | S. cerevisiae deletion strains, locus YLL026W, stronger effect = lower value 1.01 | S. cerevisiae deletion strains, locus YLL041C, strain sdh2, stronger effect = lower value 1.01 | S. cerevisiae deletion strains, locus YLR027C, strain aat2, stronger effect = lower value 0.996 | S. cerevisiae deletion strains, locus YLR039C, strain RIC1, stronger effect = lower value 0.986 | S. cerevisiae deletion strains, locus YLR058C, strain SHM2, stronger effect = lower value 0.965 | S. cerevisiae deletion strains, locus YLR102C, strain apc9, stronger effect = lower value 0.993 | S. cerevisiae deletion strains, locus YLR113W, strain HOG1, stronger effect = lower value 0.954 | S. cerevisiae deletion strains, locus YLR221C, strain rsa3, stronger effect = lower value 1.01 | S. cerevisiae deletion strains, locus YLR258W, strain gsy2, stronger effect = lower value 1.01 | S. cerevisiae deletion strains, locus YLR262C, strain YPT6 (second series), stronger effect = lower value 1.02 | S. cerevisiae deletion strains, locus YLR262C, strain YPT6, stronger effect = lower value 1.05 | S. cerevisiae deletion strains, locus YLR268W, strain sec22, stronger effect = lower value 1.04 | S. cerevisiae deletion strains, locus YLR320W, strain mms22, stronger effect = lower value 1.01 | S. cerevisiae deletion strains, locus YLR330W, strain CHS5, stronger effect = lower value 0.983 | S. cerevisiae deletion strains, locus YLR342W, strain FKS1 (second series), stronger effect = lower value 0.99 | S. cerevisiae deletion strains, locus YLR342W, strain FKS1, stronger effect = lower value 1.02 | S. cerevisiae deletion strains, locus YLR357W, strain rsc2, stronger effect = lower value 1.04 | S. cerevisiae deletion strains, locus YLR370C, strain arc18, stronger effect = lower value 1.01 | S. cerevisiae deletion strains, locus YLR371W, strain rom2, stronger effect = lower value 0.934 | S. cerevisiae deletion strains, locus YLR384C, strain iki3, stronger effect = lower value 1.01 | S. cerevisiae deletion strains, locus YLR418C, strain cdc73, stronger effect = lower value 1.01 | S. cerevisiae deletion strains, locus YML016C, strain PPZ1, stronger effect = lower value 0.984 | S. cerevisiae deletion strains, locus YML032C, strain rad52, stronger effect = lower value 0.994 | S. cerevisiae deletion strains, locus YML120C, strain ndi1, stronger effect = lower value 1.02 | S. cerevisiae deletion strains, locus YML124C, strain tub3, stronger effect = lower value 0.987 | S. cerevisiae deletion strains, locus YMR058W, strain fet3, stronger effect = lower value 1.04 | S. cerevisiae deletion strains, locus YMR078C, strain ctf18, stronger effect = lower value 0.999 | S. cerevisiae deletion strains, locus YMR125W, strain sto1, stronger effect = lower value 1.02 | S. cerevisiae deletion strains, locus YMR129W, stronger effect = lower value 1.01 | S. cerevisiae deletion strains, locus YMR205C, strain PFK2, stronger effect = lower value 1.02 | S. cerevisiae deletion strains, locus YMR223W, strain ubp8, stronger effect = lower value 0.96 | S. cerevisiae deletion strains, locus YMR231W, strain pep5, stronger effect = lower value 1.02 | S. cerevisiae deletion strains, locus YMR263W, strain SAP30, stronger effect = lower value 0.977 | S. cerevisiae deletion strains, locus YMR307W, strain GAS1, stronger effect = lower value 0.971 | S. cerevisiae deletion strains, locus YNL067W, strain RPL9B, stronger effect = lower value 1.01 | S. cerevisiae deletion strains, locus YNL071W, strain lat1, stronger effect = lower value 1.03 | S. cerevisiae deletion strains, locus YNL128W, strain TEP1, stronger effect = lower value 0.974 | S. cerevisiae deletion strains, locus YNL153C, strain GIM3, stronger effect = lower value 0.991 and 1.01 | S. cerevisiae deletion strains, locus YNL175C, strain NOP13, stronger effect = lower value 1 | S. cerevisiae deletion strains, locus YNL183C, strain NPR1, stronger effect = lower value 0.937 | S. cerevisiae deletion strains, locus YNL197C, strain WHI3, stronger effect = lower value 1.01 | S. cerevisiae deletion strains, locus YNL209W, strain ssb2, stronger effect = lower value 1.01 | S. cerevisiae deletion strains, locus YNL224C, strain SQS1, stronger effect = lower value 1.01 | S. cerevisiae deletion strains, locus YNL233W, strain BNI4, stronger effect = lower value 0.987 | S. cerevisiae deletion strains, locus YNL248C, strain rpa49, stronger effect = lower value 0.959 | S. cerevisiae deletion strains, locus YNL250W, strain rad50, stronger effect = lower value 0.976 | S. cerevisiae deletion strains, locus YNL271C, strain bni1, stronger effect = lower value 0.999 | S. cerevisiae deletion strains, locus YNL298W, strain CLA4, stronger effect = lower value 0.967 | S. cerevisiae deletion strains, locus YNL307C, strain MCK1, stronger effect = lower value 0.998 | S. cerevisiae deletion strains, locus YNL322C, strain KRE1 (second series), stronger effect = lower value 1.01 | S. cerevisiae deletion strains, locus YNL322C, strain KRE1, stronger effect = lower value 0.987 | S. cerevisiae deletion strains, locus YNR049C, strain mso1, stronger effect = lower value 1.01 | S. cerevisiae deletion strains, locus YNR052C, strain pop2, stronger effect = lower value 0.969 | S. cerevisiae deletion strains, locus YOL006C, strain TOP1, stronger effect = lower value 1.02 | S. cerevisiae deletion strains, locus YOL012C, strain htz1 0.962 | S. cerevisiae deletion strains, locus YOL147C, strain pex11, stronger effect = lower value 0.989 | S. cerevisiae deletion strains, locus YOR001W, strain rrp6, stronger effect = lower value 1.01 | S. cerevisiae deletion strains, locus YOR061W, strain CKA2, stronger effect = lower value 0.965 | S. cerevisiae deletion strains, locus YOR069W, strain VPS5, stronger effect = lower value 0.984 | S. cerevisiae deletion strains, locus YOR070C, strain gyp1, stronger effect = lower value 1.01 | S. cerevisiae deletion strains, locus YOR080W, strain dia2, stronger effect = lower value 1.03 | S. cerevisiae deletion strains, locus YOR083W, strain WHI5 (second series), stronger effect = lower value 1.02 | S. cerevisiae deletion strains, locus YOR083W, strain WHI5, stronger effect = lower value 1 | S. cerevisiae deletion strains, locus YOR106W, strain vam3, stronger effect = lower value 1.01 | S. cerevisiae deletion strains, locus YOR136W, strain idh2, stronger effect = lower value 0.981 | S. cerevisiae deletion strains, locus YOR144C, strain elg1, stronger effect = lower value 0.998 | S. cerevisiae deletion strains, locus YOR184W, strain ser1, stronger effect = lower value 0.983 | S. cerevisiae deletion strains, locus YOR231W, strain MKK1, stronger effect = lower value 0.976 | S. cerevisiae deletion strains, locus YOR265W, strain rbl2, stronger effect = lower value 1.02 | S. cerevisiae deletion strains, locus YOR270C, strain vph1, stronger effect = lower value 1.09 | S. cerevisiae deletion strains, locus YOR290C, strain snf2, stronger effect = lower value 1.01 | S. cerevisiae deletion strains, locus YOR316C, strain cot1, stronger effect = lower value 0.981 | S. cerevisiae deletion strains, locus YPL051W, strain arl3, stronger effect = lower value 1.01 | S. cerevisiae deletion strains, locus YPL055C, strain LGE1, stronger effect = lower value 0.993 | S. cerevisiae deletion strains, locus YPL078C, strain atp4, stronger effect = lower value 1.02 | S. cerevisiae deletion strains, locus YPL106C, strain sse1, stronger effect = lower value 1.01 | S. cerevisiae deletion strains, locus YPL240C, strain hsp82, stronger effect = lower value 1.03 | S. cerevisiae deletion strains, locus YPL241C, strain CIN2, stronger effect = lower value 0.997 | S. cerevisiae deletion strains, locus YPL256C, strain CLN2, stronger effect = lower value 0.964 | S. cerevisiae deletion strains, locus YPR119W, strain clb2, stronger effect = lower value 0.987 | S. cerevisiae deletion strains, locus YPR141C, strain kar3, stronger effect = lower value 0.973 | S. cerevisiae deletion strains, locus YPR163C, strain tif3, stronger effect = lower value 0.998 | S. cerevisiae deletion strains, locus YPR167C, strain met16, stronger effect = lower value 1 | S. cerevisiae deletion strains, strain wtn01, stronger effect = lower value 0.958 | S. cerevisiae strains, strain wild type, stronger effect = lower value 0.984
